TRb SRC2 PPI = inhibitors of human thyroid hormone receptor beta-SRC2 interaction; TRbeta-SRC2 peptide binding, fluorescence polarization; receptor liganded with 1 µM T3; hit rate 0.065% among 280,000; Potency, µM (series often up to 106 µM), for the others: at the top dose activity change, negative = inhibition, most hits filed as inhibitors; P10828;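 also: potency is read from the fitted curve at half-maximal effect; plate controls were bound peptide for no effect and peptide without receptor for full effect; nearly all actives have a fitted effect of over 50% in size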
Target sequence (P10828 whole entry, looked up): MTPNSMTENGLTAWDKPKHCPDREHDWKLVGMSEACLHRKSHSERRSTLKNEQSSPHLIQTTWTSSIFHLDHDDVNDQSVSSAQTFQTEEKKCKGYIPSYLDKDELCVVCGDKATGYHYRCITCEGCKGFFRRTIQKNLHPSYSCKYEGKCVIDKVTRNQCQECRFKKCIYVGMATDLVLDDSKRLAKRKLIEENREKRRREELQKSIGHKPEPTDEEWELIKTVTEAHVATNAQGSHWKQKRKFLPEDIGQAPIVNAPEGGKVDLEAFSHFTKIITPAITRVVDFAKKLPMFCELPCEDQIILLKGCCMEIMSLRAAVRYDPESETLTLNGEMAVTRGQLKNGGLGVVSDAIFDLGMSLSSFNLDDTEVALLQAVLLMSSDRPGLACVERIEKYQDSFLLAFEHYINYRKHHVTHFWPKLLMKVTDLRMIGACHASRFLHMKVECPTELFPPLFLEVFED
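TRb LBD 0.6 uM + Texas Red SRC2 peptide 20 nM, 1 uM T3, Tris buffer w/ 5% DMSO; compound pinned, 5 h RT; FP read ex 555/em 632; normalized to unbound and bound controls.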
TexasRed fluor = Texas Red fluorescence interference in TRb-SRC2 counter-screen; Potency, µM (highest dose often 106 µM), for inactives: at the top dose fluorescence change, negative = quenching; hit rate 0.29% among 280,000; TRb/SRC2 Texas Red total fluorescence interference; active = well fitted curve in either direction with a large enough effect; inconclusive = small, poorly fitted or top-dose-only effect; also: potency is read from the fitted curve at half-maximal effect
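Flags fluorescent or light-absorbing compounds by total fluorescence, S + 2P, at 555 nm excitation and 632 nm emission. Mixture: 20 nM Texas Red SRC2 peptide, 0.6 uM human TRb LBD, 1 uM T3, 5% DMSO; compound exposure 5 h at ambient temperature.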
PNC assembly inh = blocks assembly of the perinucleolar compartment; PC3M PTB-GFP, PNC prevalence imaging, 16 h; active compounds read low; activity change (PNC), negative = inhibition, % at 10 µM; hit rate 3.1% among 140,000;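 active = readout at or below -70, meaning at least 70% loss of cells showing the perinucleolar compartment, a nuclear body marking cancer cells; inconclusive = readout between -30 and a set limit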;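 also: plate controls were DMSO wells for no effect and camptothecin positive control wells for full effect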
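PC3M cells stably expressing PTB-GFP, 750–1000 cells/well, treated 16 h at 37 °C with compound (23 nl of library stock), in duplicate. After paraformaldehyde fixation and Hoechst stain, imaged at 20x; PNC prevalence scored by image analysis.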
Tau fibril ThT = inhibitors of human tau fibril formation, thioflavin T binding; Potency, µM (top dose mostly 57.4 µM), inactives show top-dose activity, negative = inhibition, actives largely listed as inhibitors; recombinant tau K18 P301L, heparin-induced fibrillization, ThT fluorescence; P10636; hit rate 2.1% among 270,000; also: potency is read from the fitted curve at half-maximal effect; nearly all actives have a fitted effect of over 55% in size
Target sequence (P10636 561-689 P618L limits assumed): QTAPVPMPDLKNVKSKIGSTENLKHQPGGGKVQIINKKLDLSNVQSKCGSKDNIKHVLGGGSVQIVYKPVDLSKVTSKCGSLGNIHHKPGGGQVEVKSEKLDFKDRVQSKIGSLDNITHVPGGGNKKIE
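Heparin-induced (20 uM) aggregation of recombinant human K18 P301L tau, 15 uM unlabeled with 0.24 uM labeled, pH 7 acetate buffer, 6 hr at 37 C with compound. Fibrils quantified by 30 uM ThT fluorescence after 1 hr ambient incubation.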
Tau fluor cs = counter-screen for tau fibril formation inhibitors; Potency, µM (series often up to 57.7 µM), without a hit: at the highest dose activity change, negative = decrease; tau K18 P301L (four-repeat tau fragment) Alexa594 fluorescence, heparin fibrillization; AID 1463; hit rate 0.93% among 280,000; also: potency is read from the fitted curve at half-maximal effect; nearly all actives have a fitted effect of over 55% in size
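Human K18 P301L tau (15 uM unlabeled plus 0.24 uM Alexa 594-labeled, final) in 100 mM sodium acetate pH 7 was mixed with compound and 20 uM heparin and incubated 6 hr at 37 C.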
Tau fibril FP = tau fibrillization inhibition (FP); P10636; AID 1468; Potency, µM (titrated, usually from 57.7 µM), for the others: at the highest dose activity, negative = inhibition, hits mostly inhibitors; hit rate 0.39% among 280,000; K18 P301L tau heparin fibrillization, Alexa594 FP, 6 h; also: potency is read from the fitted curve at half-maximal effect; nearly all actives have a fitted effect of over 55% in size
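Human K18 P301L fragment (15 uM unlabeled plus 0.24 uM Alexa 594-labeled) in 100 mM sodium acetate pH 7 with compound, aggregation induced by 20 uM heparin for 6 hr at 37 C. ThT (30 uM) added for 1 hr, then Alexa 594 FP read.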
The depositor's hits bear a star; ? = inconclusive; · = no result shown; [ ] = dose if it differs, or a comment. Sampled rows, rich in hits. Any-hit rate of the full collection: about 4.6%. Unless noted, calls follow the shape of the dose curve; as a rule, active = well fitted curve in the direction sought with a large enough effect; inconclusive = small, poorly fitted or top-dose-only effect, or another doubt; inactive = no such curve, though single readings can be large; an effect the other way counts as inactive or inconclusive. Unless noted, % is scaled to controls: 0 for no effect and ±100 for the full control effect.

SMILES	TRb SRC2 PPI	TexasRed fluor	PNC assembly inh	Tau fibril ThT	Tau fluor cs	Tau fibril FP
CCCN(Cc1ccccc1)C(=S)Nc1ccc(OCC)cc1	3%	1%	·	-10%	-17%	1%
CCOC(=O)c1sc2ncc([N+](=O)[O-])cc2c1N	2%	-4%	·	7.9µM*	-19%	8%
O=C1Nc2ccccc2/C1=N/N=C/c1cccc(O)c1	0%	-9%	·	11µM*	?	2%
CCc1nnc(NC(=O)CSc2ccc(-c3nc4ccccc4[nH]3)cn2)s1	-6%	0%	61	?	-26%	?
CCCOC(=O)c1cccc(NC(=O)CSc2nnc3cc(C)c4ccccc4n23)c1	-20%	2.8µM*[quencher]	·	3%	-3%	-4%
O=C1N/C(=N\N=C\c2ccco2)SC1Cc1ccccc1[N+](=O)[O-] (stereo not drawn)	6%	0%	·	7.1µM*	?	?
CCc1ccc(N(C2C=CS(=O)(=O)C2)S(=O)(=O)c2ccc(C)cc2)cc1 (stereo not drawn)	-1%	1%	·	-3%	-9%	-3%
COc1cccc(C2(c3cccc(OC)c3)CC2C(=O)Nc2ccc(F)cc2)c1 (stereo not drawn)	4%	-3%	-20	11%	-10%	-8%
COc1ccc(S(=O)(=O)n2nc(-c3ccc(Cl)cc3)cc2N)cc1OC	-7%	-4%	-7	-14%	16µM*[quencher]	-12%
O=C(Nc1cccnc1)c1cccnc1Cl	4%	-1%	-22	0%	0%	-8%
O=C(Nc1ccc(Nc2ccccc2)cc1)C(Cl)Cl	1%[53 µM]	-1%[53 µM]	-91*	?	?	?
Cc1ccc(N2N=C(c3ccc(F)cc3)CC2c2ccco2)cc1 (stereo not drawn)	-3%	-1%	·	?	?	-7%
COc1ccc2c(c1OC)C[N+]1([O-])CCc3cc4c(cc3C1C2)OCO4 (stereo not drawn)	-2%	-3%	·	2%	8%	-1%
CC(C)c1ccc(CNc2nc(-c3ccco3)nn2C(=O)c2ccc([N+](=O)[O-])cc2)cc1	-4%	-7%	·	?	16µM*[quencher]	1%
Cc1ccc(S(=O)(=O)c2c(N)n(/N=C/c3ccco3)c3nc4ccccc4nc23)cc1	14%	5%	-26	?	?	?
CCOc1ccc(Nc2nc(C)c(NC(=O)c3cccc(F)c3)c(Nc3ccc(OCC)cc3)n2)cc1	6%	-2%	·	?	7.9µM*[quencher]	10%
CC(C)c1nc(SCC(=O)N2CCN(c3ccccc3)CC2)c2c(=O)n(C)c(=O)n(C)c2n1	-6%	1%	?	?	-10%	-4%
CC(=O)NCCNC(=O)c1ccc(CSc2ccc(Cl)cc2)cc1	-2%	-1%	·	-5%	2%	-4%
COc1cc(C(=O)N/N=C(\C)Cn2nc([N+](=O)[O-])cc2C)ccc1O	4%	-4%	19	-5%	2%	6%
CCOC(=O)c1ccccc1NC(=O)N1CCOc2ccc(Cl)cc21	-7%	4.5µM*[quencher]	·	6%	3.2µM*[quencher]	-2%
CCCCNC(=S)NCc1ccc2[nH]c3c(c2c1)CCCC3	5%	-3%	·	-15%	?	?
O=C(N/N=C/c1ccc(N2CCOCC2)s1)c1ccccc1Br	-1%	-1%	·	?	-12%	3%
O=C(COc1cccc(Cl)c1)N/N=C\c1cc2ccccc2nc1Cl	-6%	-4%	-2	-4%	-14%	-12%
Cc1noc(C)c1-c1ccc2ncnc(NCc3ccc(-c4ccccc4)cc3)c2c1	3%	2%	·	·	·	·
O=C(NCC1CCCO1)C(c1ccc(F)cc1)N(CC1CCCO1)C(=O)c1ccc(-c2ccccc2)[nH]1 (stereo not drawn)	0%	-1%	·	?	-10%	3%
SMILES	TRb SRC2 PPI	TexasRed fluor	PNC assembly inh	Tau fibril ThT	Tau fluor cs	Tau fibril FP
CCOc1ccc(NC(=NCc2ccc3c(c2)OCO3)SC2CC(=O)N(c3ccccc3)C2=O)cc1 (stereo not drawn)	4%	-2%	-100*	9%	-19%	?
COC(=O)N1CC=CC1(C)C(=O)NCc1ccc(C)o1 (stereo not drawn)	11%	4%	·	22µM*	-19%	?
COc1cccc(NS(=O)(=O)c2ccc3c(c2)[C@H]2C=CC[C@H]2[C@@H](c2ccccc2Cl)N3)c1	3%	-1%	·	-3%	?	-5%
Cc1ccc(Nc2sc(C(=O)c3ccccc3)c(N)c2C(=O)Nc2ccc(Cl)cc2)cc1	11%	4%	·	?	?	-3%
Cc1cc2c(NC(=O)Nc3ccc(C(C)(C)C)cc3)cccc2nn1	-22%	6%	·	-15%	16µM*[quencher]	35µM*
Cc1cccnc1NC(=O)c1c(O)c2cccc3c2n(c1=O)CCC3	-1%	-2%	16	?	-6%	-8%
COc1ccc(C)cc1NC(=O)c1nnn(-c2c(C)cccc2C)c1C	-1%	-1%	·	-9%	-10%	9%
Cc1cccc(N2CC(C)Cn3c2nc2c3c(=O)n(CC(=O)O)c(=O)n2C)c1 (stereo not drawn)	0%	10µM*[quencher]	·	-13%	-19%	2%
COc1ccc(NC(=O)C(C)n2nnc3sc(-c4ccccc4)cc3c2=O)cc1Cl (stereo not drawn)	-4%	0%	·	14µM*	?	?
Cc1nccc(-c2cccc(NC(=O)Nc3ccc(Cl)cc3)c2)n1	8%	-2%	·	-5%	?	?
CCc1cc(C(=O)Nc2cnn(Cc3ccc(F)cc3)c2)no1	7%	-21%	·	3%	-5%	-9%
CC(C)c1ccc(NC(=O)c2cnn3c(C(F)F)cc(-c4ccccc4)nc23)cc1	-3%	?	·	-7%	-15%	-7%
CCC(C(=O)OCC(=O)Nc1cc(Cl)cc(Cl)c1)c1ccccc1 (stereo not drawn)	3%	0%	11	-6%	?	32µM*
Brc1ccc(-c2ccc(/C=N/Nc3nc(N4CCOCC4)nc(N4CCOCC4)n3)o2)cc1	4%	0%	·	-12%	-12%	?
O=C(Nc1ccc2c(c1)OCCO2)c1cc2sccc2n1Cc1ccccc1	0%	-2%	44	-13%	14µM*[quencher]	-6%
Cc1onc(-c2c(F)cccc2Cl)c1C(=O)Nc1nnc(-c2ccccc2)s1	-10%	-3%	?	-13%	-25%	-2%
C=CCN1C(=O)/C(=C\c2ccc(C)cc2)N=C1SCC(=O)NCCC	-10%	1%	11	-6%	-10%	-4%
CC(=O)c1ccc(N2C(=O)[C@@H]3C(C(=O)CCN4C(=O)c5ccccc5C4=O)=NN[C@@H]3C2=O)cc1	10%	3%	-108*	-18%	-22%	-7%
CCOC(=O)C1=C(C)N(c2ccc(C)cc2)C(=O)/C1=C\c1ccc(O)c(OC)c1	3%	-9%	·	25µM*	?	?
